Reference: PubChem BioAssay (NCI)
This is part of a sample that, as a whole, favours compounds with a hit. Of some 83,000 tested, about 20% had one in any assay.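 Single-concentration screen, 48 h exposure, 96-well plates. Endpoint: percent growth. Below 10 = active.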 The source made the active and inactive calls.

Key:
Test in all cases: NCI-60 one-dose screen, 48 h (100 = growth as untreated, 0 = no growth, -100 = all killed)
Conditions in all cases: 10 µM unless noted
[1] = test system: HCT-15 colon
[2] = test system: HT29 colon
[3] = test system: SNB-75 CNS
[4] = test system: SNB-19 CNS
[5] = test system: U251 CNS
[6] = test system: PC-3 prostate
[7] = test system: SK-MEL-5 melanoma
[8] = test system: UACC-62 melanoma
[9] = test system: LOX IMVI melanoma
[10] = test system: SK-MEL-28 melanoma
[11] = test system: SK-MEL-2 melanoma
[12] = test system: EKVX NSCLC
[13] = test system: SN12C renal
[14] = test system: UO-31 renal
[15] = test system: TK-10 renal
[16] = test system: ACHN renal
[17] = test system: CAKI-1 renal
[18] = test system: A498 renal
[19] = test system: CCRF-CEM leukemia
[20] = test system: MOLT-4 leukemia

Measured: growth

Cc1cc2c(c(C)c1Cl)C(=O)/C(=C/c1ccc(O)c(O)c1)O2
inactive: [1] 106% | [2] 106% | [3] 99% | [4] 99.2% | [5] 85.4% | [6] 100% | [7] 100% | [8] 88.8% | [9] 93.7% | [10] 105% | [11] 104% | [12] 98.7% | [13] 92.1% | [14] 72.2% | [15] 119% | [16] 92.7% | [17] 90.6% | [18] 106% | [19] 101% | [20] 108%

CC(C)N1C(=O)S/C(=C2/SC(=O)N(C(C)C)C2=O)C1=O
inactive: [1] 95.9% | [2] 102% | [3] 64.8% | [4] 93.3% | [5] 96.3% | [6] 98.2% | [7] 93.9% | [8] 91.6% | [9] 91.9% | [10] 105% | [11] 98.7% | [12] 85.5% | [13] 94.8% | [14] 87.7% | [15] 89.9% | [16] 102% | [17] 98.8% | [18] 89.5% | [19] 38.9% | [20] 99.4%

OCc1cnccc1NCCCCOc1ccc(Oc2ccccc2)cc1
inactive: [1] 49.8% | [2] 24.6% | [3] 71.6% | [4] 74.6% | [5] 52.3% | [6] 56% | [7] 15.7% | [8] 61.5% | [9] 45.9% | [10] 70.2% | [11] 81.6% | [12] 50.6% | [13] 70.7% | [14] 49.8% | [15] 66.1% | [16] 80.3% | [17] 70.7% | [18] 76.9% | [19] 53.9% | [20] 45.1%

CCOC(=O)C1=C(CCl)NC(=O)NC1c1ccc2c(c1)OCO2 (stereo not given)
inactive: [3] 77.6% | [4] 64.4% | [5] 18.5% | [6] 53.9% | [8] 31.4% | [9] 21% | [10] 45.6% | [11] 69.5% | [12] 52.7% | [13] 20.1% | [14] 56.9% | [15] 57.3% | [16] 31% | [17] 47% | [18] 98% | [19] 10.8% | [20] 37.7%
active: [1] 3.53% | [2] 6.92% | [7] 9.17%

CCOC(=O)c1cc(C#N)n2ccc3ccccc3c12
inactive: [1] 96.6% | [2] 101% | [3] 76.2% | [4] 92.7% | [5] 96.9% | [6] 102% | [7] 97.4% | [8] 91.5% | [9] 95.7% | [10] 106% | [11] 106% | [12] 90.9% | [13] 94.5% | [14] 101% | [15] 91.3% | [16] 109% | [17] 90.2% | [18] 88% | [19] 98.8% | [20] 96.2%

N#C/C(=C\c1ccc([N+](=O)[O-])s1)c1nc2cc(Br)ccc2s1
inactive: [2] 21.8% | [3] 12% | [8] 17% | [10] 12% | [18] 109%
active: [1] -52.1% | [4] 7.78% | [5] -20.5% | [6] -49% | [7] -97.7% | [9] -54.1% | [11] -41.1% | [12] -30.8% | [13] -30.1% | [14] -52.1% | [15] 4.33% | [16] -56.8% | [17] -2.73% | [19] -19.5% | [20] -18.8%

CC1(C)NCCC[C@]2(C)[C@H]3CC(=O)[C@H]4[C@@H]5C[C@](C)(CO)CC[C@]5(C)CC[C@@]4(C)[C@]3(C)CC[C@@H]12
inactive: [1] 98.9% | [2] 69.8% | [3] 78.1% | [4] 99.4% | [5] 91.4% | [6] 83.5% | [7] 98.3% | [8] 98% | [9] 97.1% | [10] 105% | [11] 99.5% | [12] 96.9% | [13] 101% | [14] 95.5% | [15] 100% | [16] 102% | [17] 81.6% | [18] 100% | [19] 93.1% | [20] 67%

C=C(C)[C@@H]1CC[C@]2(C(=O)N3CCN(C)CC3)CC[C@]3(C)[C@H](CC[C@@H]4[C@@]5(C)CC[C@H](O)C(C)(C)[C@@H]5CC[C@]43C)[C@@H]12
active: [1] -83.9% | [2] -90.4% | [3] -93.2% | [4] -52% | [5] -84.8% | [6] -70.7% | [7] -67.7% | [8] -82.9% | [9] -80.9% | [10] -85.1% | [13] -74.2% | [14] -86.1% | [15] -93.3% | [16] -92% | [17] -84% | [19] -36.6% | [20] -35.7%
inactive: [11] 61.8% | [12] 92.5% | [18] 98.7%

CC(=O)[C@H]1CCC/C=C/[C@@H]2C[C@H](O)C[C@H]2[C@H](O)/C=C/C(=O)O1
inactive: [1] 11.9% | [3] 38.4% | [4] 28.6% | [5] 20.5% | [6] 27.6% | [8] 12.3% | [15] 30.8%
active: [2] 4.12% | [7] -94% | [9] -63% | [10] -16.6% | [11] -14.3% | [12] 6.77% | [13] 9.7% | [14] 1.16% | [16] 5.56% | [17] -15.7% | [18] -42.8% | [19] 9.09% | [20] -41.3%

CC/C(=C\c1ccc(OC)cc1)C(=O)c1ccc(OC)cc1
inactive: [1] 92.7% | [2] 90.3% | [3] 77.3% | [4] 85.7% | [5] 91.7% | [6] 75.7% | [7] 101% | [8] 78.7% | [9] 95.1% | [10] 106% | [11] 96% | [12] 103% | [13] 91.8% | [14] 81.1% | [15] 91.9% | [16] 96.9% | [17] 69.6% | [18] 103% | [19] 45.6% | [20] 91.5%

COc1cc(/C=C\c2cc(OC)c(OC)c(OC)c2)cc(N)c1OC
inactive: [1] 70% | [2] 87% | [3] 78.7% | [4] 88.6% | [5] 91.2% | [6] 82.1% | [7] 86.7% | [8] 74.7% | [9] 86.8% | [10] 97.6% | [11] 74.2% | [12] 94.1% | [13] 93.4% | [14] 69% | [15] 95.9% | [16] 105% | [17] 56.4% | [18] 76.5% | [19] 74% | [20] 93.1%

O=C1/C=C/[C@@H](O)[C@@H]2C[C@@H](O)C[C@H]2/C=C/CCC[C@H](CCc2cccc3ccccc23)O1
active: [1] 7.46% | [2] 3.87% | [7] -95.9% | [9] -55.9% | [10] 2.17% | [11] -9.52% | [13] 5.88% | [14] 4.61% | [15] -0.338% | [16] 6.35% | [17] -17.9% | [18] -35.6% | [19] 7.69% | [20] -36.2%
inactive: [3] 33% | [4] 30.1% | [5] 23.8% | [6] 20.6% | [8] 11.9% | [12] 13.3%

O=C1c2ccccc2C(=O)c2c([N+](=O)[O-])ccc(Cl)c21
inactive: [1] 75.9% | [2] 39.4% | [3] 96.4% | [4] 99.1% | [5] 65.6% | [6] 82.4% | [7] 97.9% | [8] 96.5% | [9] 55.4% | [10] 106% | [11] 107% | [12] 113% | [13] 97.5% | [14] 76.6% | [15] 87.6% | [16] 85.5% | [17] 39.4% | [18] 105% | [19] 63.2% | [20] 86.2%

O=C(Nc1ncc(Cc2cc(Cl)ccc2Cl)s1)c1cccs1
inactive: [1] 23.5% | [2] 24.3% | [3] 72.5% | [4] 72.9% | [5] 51.8% | [6] 53.4% | [7] 42.9% | [8] 36.7% | [9] 43.3% | [10] 63.7% | [11] 50.5% | [12] 64% | [13] 65.4% | [14] 62.5% | [15] 68.4% | [16] 60.8% | [17] 42.4% | [18] 65.3% | [19] 49.6% | [20] 63.2%
